Bioassay records from PubChem BioAssay.
KKLEB tox: reduces viability of KKLEB cystic fibrosis airway cells | 0.36% of 360,000 active | KKLEB CF airway cells viability, ATPlite luminescence, overnight; hits give low values; cells stimulated with P. aeruginosa culture filtrate | activity change (cytotoxicity), % at 5 µM;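 active = corrected activity change at or below -50% at 5 µM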
HIF-2a inh: inhibitors of HIF-2a | inhibition, % at 18.8 µM | 0.72% of 360,000 active | 786-0 RCC cells HIF-2a reporter, luciferase luminescence, overnight;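 active = inhibition of the luminescence signal of 40% or more relative to plate controls, in a single-dose primary screen at 18.75 µM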
CF NFkB inh: cystic fibrosis NF-kB activation inhibition. KKLEB NF-kB-GFP reporter, PAF-induced, GFP fluorescence overnight. inhibition, % at 5 µM. 0.86% of 360,000 active. AID 588850;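 active = at least 50% inhibition at 5 µM, scaled per plate between neutral and stimulator controls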;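 note: PAF is a Pseudomonas aeruginosa culture filtrate used as stimulus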
Peg3 prom inh-1: inhibitors of Peg3 promoter; HeLa PEG-Prom luciferase reporter, luminescence, overnight; 1.7% of 360,000 active; inhibition, % at 20 µM;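 active = inhibition of at least 50% at 20 µM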
TWEAK Fn14 block: TWEAK-Fn14 signaling inhibition; TWEAK-stimulated Fn14 reporter cells, luciferase luminescence, 8 h; inhibition, % at 10 µM; 2% of 360,000 active; in the data active = inhibition above about 50%
TROY NFkB inh: inhibitors of TROY-dependent NF-kB signaling; AID 1347056; Q293 LMP1-TROYcd NF-kB luciferase reporter, 4 h; inhibition, % at 10 µM; 0.98% of 360,000 active;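 active = compounds whose plate-normalised and pattern-corrected inhibition of the luciferase reporter signal at the single screening dose is 50% or more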
Peg3 prom inh-2: confirmation of Peg3 promoter inhibitors; 84% of 1,300 active; AID 602417; inhibition, % at 20 µM; shares compounds with Peg3 prom inh-1; HeLa PEG-Prom luciferase reporter, luminescence, overnight;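 active = at 20 µM dose, 40% or more inhibition averaged across four replicates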
Hits are given with their value. Rows were chosen to be rich in hits. Some 4% of all compounds tested hit in one or more screens of this group.

Screening O=C(Nc1cccc(Cl)c1)c1nc[nH]c1C(=O)NCCCCNC(=O)c1[nH]cnc1C(=O)Nc1cccc(Cl)c1 returned KKLEB tox inactive, HIF-2a inh inactive, CF NFkB inh inactive, Peg3 prom inh-1 inactive, TWEAK Fn14 block inactive and TROY NFkB inh inactive.
COC(=O)CN1C(=O)N(c2ccccc2)C(N(O)C(=O)Nc2ccccc2)C1(C)C (configuration not stated) was read as KKLEB tox inactive, HIF-2a inh inactive, CF NFkB inh inactive, Peg3 prom inh-1 inactive, TWEAK Fn14 block inactive and TROY NFkB inh inactive.
For CS(=O)(=O)Nc1cccc(NC(=O)c2cccc3c(-c4cccnc4)coc23)c1 the results were KKLEB tox inactive, HIF-2a inh inactive, CF NFkB inh inactive, Peg3 prom inh-1 inactive, TWEAK Fn14 block inactive and TROY NFkB inh inactive.
For CC(OC(=O)c1ccccc1CCc1ccccc1)C(N)=O (configuration not stated) the results were KKLEB tox inactive, HIF-2a inh inactive, CF NFkB inh inactive, Peg3 prom inh-1 inactive, TWEAK Fn14 block inactive and TROY NFkB inh inactive.
For OCCCN=c1cc(-c2ccccc2)oc2ccc(Cl)cc12 the results were KKLEB tox inactive, HIF-2a inh inactive, CF NFkB inh inactive, Peg3 prom inh-1 inactive, TWEAK Fn14 block inactive and TROY NFkB inh inactive.
For O=C(NC(=O)c1ccccc1)Nc1ccccn1 the results were KKLEB tox inactive, HIF-2a inh 75, CF NFkB inh inactive, Peg3 prom inh-1 90, TWEAK Fn14 block 95, TROY NFkB inh 73 and Peg3 prom inh-2 77.
Screening CCCCCCN1C=C/C(=C\C=C(C#N)C#N)c2ccccc21 returned KKLEB tox inactive, HIF-2a inh inactive, CF NFkB inh inactive, Peg3 prom inh-1 56.0, TWEAK Fn14 block inactive, TROY NFkB inh inactive and Peg3 prom inh-2 44.9.
Screening Cc1ccc2c(c1)COc1c3ccc(C(=O)O)cc3nn1-2 returned KKLEB tox inactive, HIF-2a inh 83, CF NFkB inh inactive, Peg3 prom inh-1 89, TWEAK Fn14 block 81, TROY NFkB inh inactive and Peg3 prom inh-2 inactive.
COc1ccc(S(=O)(=O)N2CCOCC2)cc1NC(=O)CCCSc1ccccc1 was read as KKLEB tox inactive, HIF-2a inh inactive, CF NFkB inh inactive, Peg3 prom inh-1 inactive, TWEAK Fn14 block inactive and TROY NFkB inh inactive.
For CCCN(CC(=O)Nc1cc(Cl)cc(Cl)c1)CC(=O)Nc1ccc(F)c(F)c1F the results were KKLEB tox inactive, HIF-2a inh inactive, CF NFkB inh inactive, Peg3 prom inh-1 87.5, TWEAK Fn14 block inactive, TROY NFkB inh inactive and Peg3 prom inh-2 91.4.
Screening O=C(Nc1ccccc1N1CCOCC1)c1ccc([N+](=O)[O-])s1 returned KKLEB tox inactive, HIF-2a inh inactive, CF NFkB inh inactive, Peg3 prom inh-1 inactive, TWEAK Fn14 block inactive and TROY NFkB inh inactive.
For Cc1cc(C)c(NC(=O)CSc2nc3ccc(NC(=O)CSc4nnnn4-c4ccccc4)cc3s2)c(C)c1 the results were KKLEB tox -67, HIF-2a inh inactive, CF NFkB inh 71, Peg3 prom inh-1 84, TWEAK Fn14 block inactive, TROY NFkB inh inactive and Peg3 prom inh-2 inactive.
CC(C)(C)NC(=O)C1CCN(C(=O)c2ccco2)CC1 was read as KKLEB tox inactive, HIF-2a inh inactive, CF NFkB inh inactive, Peg3 prom inh-1 inactive, TWEAK Fn14 block inactive and TROY NFkB inh inactive.
Cc1cc(C)c(C)c(S(=O)(=O)N2CCN(C(=O)c3cc(=O)[nH]c4ccccc34)CC2)c1C was read as KKLEB tox inactive, HIF-2a inh inactive, CF NFkB inh inactive, Peg3 prom inh-1 59, TWEAK Fn14 block 54, TROY NFkB inh inactive and Peg3 prom inh-2 58.
Screening Cc1ccc(Cn2c(CCNc3nc(-c4ccc(Cl)c([N+](=O)[O-])c4)cs3)nc3cc(Cl)c(Cl)cc32)cc1 returned KKLEB tox inactive, HIF-2a inh inactive, CF NFkB inh inactive, Peg3 prom inh-1 73, TWEAK Fn14 block inactive, TROY NFkB inh inactive and Peg3 prom inh-2 inactive.
Screening O=C(CSc1nc2ccccc2s1)Nc1ccc(N2CCOCC2)c(Cl)c1 returned KKLEB tox inactive, HIF-2a inh inactive, CF NFkB inh inactive, Peg3 prom inh-1 inactive, TWEAK Fn14 block inactive and TROY NFkB inh inactive.
Cc1ccccc1NC(=O)Cn1cnc2c1c(=O)n(C)c(=O)n2C was read as KKLEB tox inactive, HIF-2a inh inactive, CF NFkB inh inactive, Peg3 prom inh-1 inactive, TWEAK Fn14 block inactive and TROY NFkB inh inactive.
Screening CC(C)c1ccc(/C=N/NC(=O)c2nnn(-c3nonc3N)c2CN(C)C2CCCCC2)cc1 returned KKLEB tox inactive, HIF-2a inh inactive, CF NFkB inh inactive, Peg3 prom inh-1 64.6, TWEAK Fn14 block inactive, TROY NFkB inh inactive and Peg3 prom inh-2 inactive.
Cc1nn(C)c(Cl)c1CN1CCC(CO)(CC2CCCCO2)CC1 (configuration not stated) was read as KKLEB tox inactive, HIF-2a inh inactive, CF NFkB inh inactive, Peg3 prom inh-1 inactive, TWEAK Fn14 block inactive and TROY NFkB inh inactive.
Screening CCN(CC)CCNC(=O)c1ccc(NC(=O)CC(NC(=O)c2ccccc2Cl)c2ccccc2)cc1 (configuration not stated) returned KKLEB tox inactive, HIF-2a inh inactive, CF NFkB inh inactive, Peg3 prom inh-1 inactive, TWEAK Fn14 block inactive and TROY NFkB inh inactive.
Screening Clc1ccc(CN2CCc3c([nH]c4ccccc34)C2)cc1Cl returned KKLEB tox inactive, HIF-2a inh inactive, CF NFkB inh inactive, Peg3 prom inh-1 81, TWEAK Fn14 block inactive, TROY NFkB inh inactive and Peg3 prom inh-2 inactive.
Screening O=C(Nc1ccccn1)c1ccc(C(=O)c2ccccc2)cc1 returned KKLEB tox inactive, HIF-2a inh inactive, CF NFkB inh inactive, Peg3 prom inh-1 inactive, TWEAK Fn14 block inactive and TROY NFkB inh inactive.
Screening C=CCn1c(=NC(=O)c2ccc(S(=O)(=O)N3CCc4ccccc4C3)cc2)sc2cc(S(N)(=O)=O)ccc21 returned KKLEB tox inactive, HIF-2a inh inactive, CF NFkB inh inactive, Peg3 prom inh-1 72, TWEAK Fn14 block inactive, TROY NFkB inh inactive and Peg3 prom inh-2 inactive.
Screening CCC(C)Sc1ccc(-c2nc3ccccn3c2NCc2ccccc2)cc1OC (configuration not stated) returned KKLEB tox inactive, HIF-2a inh inactive, CF NFkB inh inactive, Peg3 prom inh-1 93, TWEAK Fn14 block inactive, TROY NFkB inh inactive and Peg3 prom inh-2 97.
Screening COc1ccc(CN(C)C(=O)C(Cc2ccccc2)NC(=O)c2ccccc2)cc1F (configuration not stated) returned KKLEB tox inactive, HIF-2a inh inactive, CF NFkB inh inactive, Peg3 prom inh-1 54, TWEAK Fn14 block inactive, TROY NFkB inh inactive and Peg3 prom inh-2 84.
O=C1C(=C2SCCCS2)CC/C1=C\c1ccc(F)cc1 was read as KKLEB tox -78, HIF-2a inh 65, CF NFkB inh inactive, Peg3 prom inh-1 86, TWEAK Fn14 block 104, TROY NFkB inh 86 and Peg3 prom inh-2 43.
